# Assay results: PubChem BioAssay (NCATS)
# The other results are listed elsewhere or left out. Results filed as inconclusive are left out. Values without a mark were called inactive. Calls of active or inactive are those of the source. Calls come from the whole dose curve.
# Test system: Hepatitis C virus NS3/4A protease
# Test: Selectivity profile for inhibitors of NSP2Pro chikungunya virus (CHIKV): NS34A-HCV Counterscreen (AID 1964106); note: nearly all actives have a fitted effect of over 55% in size
# Details: HCV NS3/4A protease biochemical counterscreen; series mostly up to 50.9 µM; activity change, negative = inhibition: at the top concentration
# Description: PI: Natalia J. Martinez Ph.D.
# National Center for Advancing Translational Sciences (NCATS),
# National Institute of Health (NIH), Rockville, Maryland
# Chikungunya virus (CHIKV) is a mosquito-borne RNA virus that has emerged as one of the most important global arboviral threats in the last decade. Although the first CHIKV vaccine has recently been FDA approved for use in healthy adults at increased risk, to date, there are no available antiviral drugs for CHIKV infection. CHIKV nsP2 protease plays a crucial role in the processing of the viral polypeptide precursor to release enzymes required for viral replication, thus making it a promising drug target for antiviral discovery. Here, we established a high-throughput pipeline to identify small molecule inhibitors of nsP2 proteolytic activity. The pipeline is composed of a suite of 1,536-well in vitro assays to support quantitative high-throughput (qHTS) screening campaigns. Specifically, we developed a fluorescence resonance energy transfer (FRET)-based assay using a fluorogenic peptide substrate encompassing an endogenous cleavage site and purified recombinant protease domain (nsP2pro). Using this assay, we interrogated ~37,000 small molecules, including those in drug repurposing libraries as well as chemically diverse and medicinal chemistry-friendly compounds. Hits were selected for follow-up validation against full-length nsP2 and an additional peptide. FRET-based 1,536-well assays for papain, hepatitis C virus NS3-4A, and human furin proteases were implemented to characterize compound selectivity. […] Novel compounds were identified to be potential nsP2 inhibitors and molecular docking analyses were performed to explain the binding mode of selected hits. In vitro antiviral activity was evaluated against a subset of compounds using a high-throughput CHIKV infection assay. To our knowledge, the pipeline presented here is unprecedented for CHIKV antiviral discovery research.
# PROTOCOL TABLE (as described by Inglese J, Shamu CE and Guy RK. 2007)
# SEQUENCE No. (e.g., 1, 2, 3, etc.); […] (e.g., Cells, Incubation, Reagent, etc.); VALUE; DESCRIPTION.
# 1; Enzyme; 2 uL; 1,536-well solid-bottom, black plate (Greiner Bio One).
# 2; Compounds; 20 nL; Echo 655 acoustic dispenser (Beckman Coulter).
# 3; Incubation; 15 min; room temperature in the dark.
# 4: Reagent; 2 uL; Ac-DE-[Lys(5-TAMRA)]-EE-[Abu-psi(COO)Ala]-S-[Lys(ECLIPSE-7)]-amide.
# 5; Detection; Fluorescence; time 0, ViewLux microplate reader (PerkinElmer) 525 nm excitation, 598/25 nm emission
# 6; Incubation; 15 min; room temperature
# 7; Detection; Fluorescence; time 15; ViewLux microplate reader (PerkinElmer), 525 nm excitation, 598/25 nm emission.
# NOTES (numbers refer to sequence numbers above).
# 1. Two microliter of NS3-4A HCV enzyme solution (5 nM final concentration) in assay buffer (20 mM Tris-HCl pH 8.0, 150 mM NaCl, with 0.01% Tween 20) were dispensed into a 1,536-well solid-bottom black plate (Greiner Bio One) using the Kalypsys Pintool Station.
# 2. Twenty nanoliter of compounds, positive control Aprotinin (50 uM final concentration), or neutral control DMSO were transferred to the assay plates. Compounds in counter-screen assays were tested at 11 concentrations, 1:3 dilution points from 25 uM to 0.42 nM.
# 3. The assay plates were incubated in the dark for 15 min.
# 4. After incubation, 2 uL of 0.625 uM substrate (Ac-DE-[Lys(5-TAMRA)]-EE-[Abu-psi(COO)Ala]-S-[Lys(ECLIPSE-7)]-amide) in assay buffer (for NS3-4A assay) was added using the Kalypsys Pintool Station.
# 5-7. Plates were immediately read at time 0 then covered with stainless steel gasket lids and incubated for 15 min at room temperature in the dark. Fluorescence intensity in the assay plates were again read after incubation using the ViewLux imager equipped with Tamara fluorescence optics. The change in fluorescence intensity over the 15-min reaction period was normalized against DMSO and inhibitor controls as described below.
# […]
# % is set by controls: 0 for no effect and ±100 for the full control effect; potency is the fitted concentration of half-maximal effect.
Structure (SMILES),"activity change, negative = inhibition [%]",outcome,Potency
CCOc1ccc(NC(=O)c2c(NC(=O)Cc3ccccc3)sc3c2CCCCC3)cc1,87,,
CO[C@]1(NC(=O)CSC(F)F)C(=O)N2C(C(=O)O)=C(CSc3nnnn3CCO)CO[C@H]21,-9.29,,
CC1=C(/C=C/C(C)=C/C=C/C(C)=C/C=C/C=C(C)/C=C/C=C(C)/C=C/C2=C(C)CCCC2(C)C)C(C)(C)CCC1,,inactive,
C[C@@H]1O[C@@H](O[C@@H]2[C@@H](O)[C@H](OCCc3ccc(O)c(O)c3)O[C@H](CO[C@@H]3O[C@H](CO)[C@@H](O)[C@H](O)[C@H]3O)[C@H]2OC(=O)/C=C/c2ccc(O)c(O)c2)[C@H](O)[C@H](O)[C@H]1O,,inactive,
CCC(C)C(=O)OC1C(C)C2(O)C(C=C(CO)CC3(O)C(=O)C(C)=CC32)C2C(C)(C)C12OC(=O)C(C)C (stereo unspecified),,inactive [at 17.2 µM],
CCOc1ccc(NC(=O)c2c(NC(=O)Cc3ccccc3)sc3c2CCC(C)C3)cc1 (stereo unspecified),107,,
C=CC(=O)c1ccc2ccccc2c1,,inactive,
CC(=O)N[C@@H](C(=O)O[C@H]1CCC(C)(C)[C@@H]2CCC3=C(COC3=O)[C@@]12C)C(C)C,,inactive [at 33.5 µM],
C=Cc1c(C)c2cc3nc(cc4[nH]c(cc5nc(cc1[nH]2)C(C)=C5CCC(=O)O)c(CCC(=O)OC)c4C)[C@@]1(C)C3=CC=C(C(=O)OC)[C@H]1C(=O)OC,,inactive,
Cn1nnnc1Sc1ncnc2n[nH]c(-c3cccc(S(C)(=O)=O)c3)c12,,,316 µM (active)
N#CSc1cc(SC#N)c(N)nc1N,,inactive,
C[C@@H]1C[C@@H](O)[C@@]23CO[C@]2(CO)C[C@@H](O)CC3[C@@]12CC(c1ccoc1)OC2=O (stereo partly specified),,,11.3 µM (active)
Cc1c(S(=O)(=O)O)oc2c1C(=O)C(=O)c1c-2ccc2c1CCCC2(C)C,,inactive,
CCOc1ccc(N(Cc2ccccc2)C(=O)c2nc(S(C)(=O)=O)ncc2Cl)cc1,-14.7,,
O=C(O)c1cccc(-n2[nH]c(-c3ccccc3)cc2=O)c1,106,,
COC([CH2][Hg])CNC(=O)c1ccccc1OCC(=O)O (stereo unspecified),,,1.63 µM (active)
